Screen size: about 310,000 compounds; about 18,000 (5.8%) were called active. Inconclusive results (about 22%) are left out. The entries come from a sample that favours actives as a whole. A call without a number means that no potency is given here. Values without a mark were called inactive. The call rests on the fitted dose curve; in most records, active means well fitted inhibition curve with a large enough effect; inconclusive means small, poorly fitted or top-dose-only effect, or another doubt; inactive means no such curve, though single readings can be large or run the other way.
Assay: Primary qHTS for delayed death inhibitors of the malarial parasite plastid, 48 hour incubation
Settings: P. falciparum luciferase growth in erythrocytes; series mostly up to 28.7 µM
Source text: The goal of this screen is to discover new antimalarial compounds that act by inhibiting the development of the apicoplast in the malarial parasite Plasmodium falciparum. The biochemical processes that make this organelle essential for erythrocytic stage parasites are not well understood. However, antibiotics such as azithromycin and tetracycline, which target the apicoplast translational machinery, have a potent antimalarial effect.
We have developed a cell-based assay that measures parasite growth based on the expression of an integrated copy of a firefly luciferase reporter. To detect small molecules that cause this "delayed death" phenotype, erythrocytes infected with the luciferase-expressing parasites were incubated with compounds for either one or two generations, corresponding to 48 and 96 hours, respectively. Compounds that inhibit parasite growth in the second generation, but not the first, should be enriched in antimalarials that target the apicoplast. Growth inhibition is detected by a decrease in luciferase activity.
Assay Provider: David Fidock and Eric Ekland, Columbia University
Keywords: NIH Roadmap, MLPCN, MLI, MLSMR, qHTS, NCGC, qHTS, malaria, luciferase, viability
Four microliters of culture medium (RPMI 1640 with 0.5% w/v Albumax (GIBCO), 24 mM sodium bicarbonate and 10 ug/mL gentamycin) were dispensed by a Multi-drop Combi into white solid 1536-well plates (Grenier) and 23 nL compound was added by a pin tool. Four microliters of infected erythrocytes (2% hematocrit, 0.1% parasitemia final concentration) in culture medium were dispensed and the plates incubated for 48 hours at 37 C in 5% CO2. Two microliters of luciferase detection reagent was added and luminescence was detected by a ViewLux (PerkinElmer) reader.
Potency means the concentration at half of the fitted maximal effect.

SMILES | activity change, negative = inhibition | Potency
CCn1c(-c2ccncc2)n[nH]c1=S | – | inactive
O=C(Nc1cccc2cccnc12)c1cccc(Cl)c1 | – | inactive
CCn1c(SCc2ccccc2)nc2cc(OC)c(OC)cc2c1=O | – | 10.4 µM (active)
CCC(C)(C)NC(=O)C(c1cccn1C)N(Cc1ccc(C)cc1)C(=O)Cn1nnc2ccccc21 (configuration not stated) | – | inactive
CCOC(=O)C1CCCN(S(=O)(=O)c2ccc(-n3cnnn3)c(C)c2)C1 (configuration not stated) | – | inactive
COc1ccc(CNC(=O)Cc2ccc(-c3ccccc3)cc2)cc1OC | – | inactive
C=CCn1c(-c2ccccc2OCC)n[nH]c1=S | – | inactive
Cc1c(C)n2c(SCC(=O)N3CCCC3)nnc2[nH]c1=O | – | inactive
CCc1ccc(C(=O)N2CCN(S(=O)(=O)c3sc(C(=O)O)c(C)c3C(=O)O)CC2)cc1 | – | inactive
Cc1cc(C)n(-c2nc(C(F)(F)F)nc3ccccc23)n1 | 31.4% [at 5.75 µM] | –
CCOc1cc(C2C(C(=O)c3ccco3)=C(O)C(=O)N2Cc2ccccc2)ccc1O (configuration not stated) | – | inactive
CCN(CC)S(=O)(=O)c1ccc2[nH]c(=O)cc(C(=O)N(C)C3CCS(=O)(=O)C3)c2c1 (configuration not stated) | – | inactive
CCC(=O)Nc1ccc2c(c1)nc(CCN1CCN(c3ccccn3)CC1)n2C | – | inactive
Cc1nn(Cc2ccccc2)c(C)c1C(=O)NCCCN1CCCC1=O | – | inactive
COc1ccc(S(=O)(=O)N2CCOCC2)cc1C(=O)NC1CCCCC1 | – | inactive
COc1ccc(C(=O)C2CCCN(S(=O)(=O)c3cccc(C)c3)C2)c(C)c1 (configuration not stated) | – | inactive
COc1ccc(CCNS(=O)(=O)c2ccc(C(=O)NCc3ccco3)cc2)cc1OC | – | inactive
CCOc1ccc(OCC)c(NC(=O)CN(C)S(=O)(=O)c2cccc3nsnc23)c1 | – | 1.17 µM (active)
Cc1c(CCOC(=O)CC23CC4CC(CC(C)(C4)C2)C3)sc[n+]1Cc1ccc([N+](=O)[O-])cc1 | – | 2.62 µM (active)
O=C(/C=C\c1cn(-c2ccccc2)nc1-c1cccs1)N1CCOCC1 | – | inactive
Cc1ccc(S(=O)(=O)N2CCN(C(=O)CSc3cc(C)ccc3C)CC2)c(C)c1 | – | inactive
C/C=C/C(=O)OCc1csc(CC(=O)Nc2ccccc2C)n1 | – | inactive
CCCCC(CC)CNCc1cccn1CCN1CCOCC1 (configuration not stated) | – | 11.7 µM (active)
COc1ccc(-c2nn(-c3ccccc3)cc2/C=N/Nc2ccccn2)cc1OC | – | 4.65 µM (active)
COc1cccc(C(=O)OCC(=O)c2[nH]c(C)c(C(C)=O)c2C)c1 | – | inactive
COc1cc2c(cc1O)[C@H](Cc1ccc(Oc3cc(C[C@@H]4NCCc5cc(OC)c(O)cc54)ccc3O)cc1)NCC2 | – | 0.738 µM (active)

SMILES | activity change, negative = inhibition | Potency
Cc1cc(C)c2nc(SCCC#N)nc(C)c2c1 | – | inactive
NS(=O)(=O)c1ccc(CCNc2nc(C(F)(F)F)nc3ccccc23)cc1 | – | inactive
CCCS(=O)(=O)Nc1ccc(-c2cn3c(n2)SCC3)cc1 | – | inactive
CCCc1cc(C(=O)Nc2ccc(Cl)cn2)cs1 | – | inactive
Cc1ccc(C(=O)N2CCC(n3nccc3NC(=O)Nc3cccc(F)c3)CC2)cn1 | – | inactive
Cc1cc(C)n2nc(C(=O)Nc3cccc(S(=O)(=O)N4CCOCC4)c3)nc2n1 | – | inactive
O=C(O)CC(c1ccccc1F)N1Cc2ccccc2C1=O (configuration not stated) | – | inactive
O=C(NCC1CCCO1)c1cc2c([nH]c3ccccc32)c(-c2ccc(F)cc2)n1 (configuration not stated) | – | 9.28 µM (active)
CCc1ccc(-c2nn(-c3ccccc3C)cc2C(=O)N2CCN(C3CCS(=O)(=O)C3)CC2)cc1 (configuration not stated) | – | inactive
CC(=O)Nc1ccc(C(=O)N(C2=NC(C)CS2)c2ccc(Cl)cc2)cc1 (configuration not stated) | – | inactive
COc1ccc(OCC(=O)NCCS(=O)(=O)N2CCN(c3ccc(F)cc3)CC2)cc1 | – | inactive
Cc1ccc(S(=O)(=O)N2CCOCC2)cc1C(=O)NC(=S)N(Cc1ccccc1)C(C)C | – | inactive
O=C(c1ccc(Cl)cc1)N1N=C(c2ccccn2)CC1(O)C(F)(F)F (configuration not stated) | – | 4.65 µM (active)
COc1ccc(Cc2nc3ccc(C(=O)N4CCC(N(C)C)C4)cc3o2)cc1 (configuration not stated) | – | inactive
Cc1ccc(CNC(=O)[C@@H](NC(=O)Cc2ccccc2)C(C)C)cc1 | – | inactive
O=C(CC1CCCCC1)Nc1c2c(nn1-c1ccc(F)cc1)CS(=O)(=O)C2 | – | inactive
Cc1ccc(C)c(NS(=O)(=O)c2c(C)[nH]c(C)c2C(=O)N2CCCCC2)c1 | – | inactive
COc1ccc(/C=C2\SC(=S)N(CCC(=O)Nc3cccc(C(=O)O)c3)C2=O)cc1OC | – | inactive
COc1ccc(C(=O)CC(=O)c2ccc(C)cc2)c(O)c1 | – | inactive
O=C(CN1CCN(Cc2ccccc2)CC1)Nc1ccc(F)c(F)c1 | – | inactive
COc1ccc(CN2CC(C(=O)NC3CCCCC3)CC2=O)cc1 (configuration not stated) | – | inactive
CCc1ccc(N(CC(=O)NCc2cccnc2)S(=O)(=O)c2ccccc2)cc1 | – | inactive
Cn1c(SCc2ccc(F)cc2)nnc1-c1ccncc1 | – | inactive
CCOc1ccc(NC(=O)CCC(=O)N/N=C/c2ccc([N+](=O)[O-])s2)cc1 | – | 11.7 µM (active)
NC1=NC(=O)S/C1=C\c1ccc(O)cc1 | – | inactive
COc1ccc(-c2nc(CS(=O)(=O)CC(=O)NCc3cccc(Br)c3)c(C)o2)cc1 | – | inactive

Reference: PubChem BioAssay AID504832 (National Center for Advancing Translational Sciences (NCATS), 2011)
